TDP1 cell CPT: DT40-hTDP1 cell growth loss with CPT; chicken DT40 Tdp1-/-;hTDP1 cells + 20 nM CPT, ATP luminescence, 48 h; Potency, µM (highest dose often 46.2 µM), most hits filed as inhibitors; 12% of 420,000 active; further: nearly all actives have a fitted effect of over 55% in size
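Chicken DT40 Tdp1-/- cells complemented with human TDP1, 400 cells/well, exposed to compounds plus 20 nM camptothecin for at least 48 h at 37 C; viability read as ATP content by CellTiter-Glo luminescence.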
HT1080 IDH1KD tx: HT-1080 IDH1 knockdown cell toxicity (counter line). 2% of 360,000 active. HT-1080 IDH1 knockdown viability, ATP luminescence, 48 h. Potency, µM (highest dose often 46.1 µM), hits mostly cytotoxic
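CellTiter-Glo luminescence after 48 h compound exposure at 37 degrees C of IDH1-knockdown HT-1080 cells in 5% FBS RPMI. %Activity scaled between DMSO wells and cell-free media wells, with curves fitted and assigned curve classes.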
ELG1 repair inh: blocks ELG1-dependent DNA repair in HEK293T cells; 2.3% of 330,000 active; Potency, µM (doses to about 46.1 µM), hits mostly inhibitors; HEK293T ELG1-luciferase reporter, luminescence, 16 h; DNA damage induced by 5-fluorouridine; further: nearly all actives have a fitted effect of over 55% in size
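DMSO vehicle served as the neutral condition. Each well held 2,000 cells given 5-fluorouridine plus compound; after 16 hr at 37 °C/5% CO2, ONE-Glo was added and luciferase measured 30 min later.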
TDP1 cell noCPT: qHTS for Inhibitors of human tyrosyl-DNA phosphodiesterase 1 (TDP1): qHTS in cells in absence of CPT; DT40 Tdp1-/- hTDP1 cells, no CPT, ATP luminescence, 48 h; Potency, µM (highest dose often 46.2 µM), hits mostly inhibitors; 15% of 420,000 active; further: nearly all actives have a fitted effect of over 55% in size
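A cellular qHTS used chicken DT40 cells lacking endogenous Tdp1 but carrying stably transfected human TDP1. Compounds were applied without camptothecin, and cell growth kinetics were judged by ATP-dependent luminescence after ≥48 hr.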
HT1080NT lethal: kills 2HG-producing HT-1080-NT fibrosarcoma cells; 1.6% of 360,000 active; Potency, µM (highest dose often 46.1 µM), hits mostly cytotoxic; HT-1080-NT fibrosarcoma viability, CellTiter-Glo ATP luminescence, 48 h;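 further: NT is the 2HG producing partner of a matched IDH1 knockdown line; nearly all actives have a fitted effect of over 55% in size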
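Toxicity toward the 2HG-producing NT line was scored as %Activity, normalised to DMSO and no-cell wells, from CellTiter-Glo luminescence after 48 hours' treatment.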
IL1B secr inh: inhibitors of inflammasome signaling (IL-1 beta secretion); 4.7% of 360,000 active; activity change, % at 57.5 µM; THP-1 LPS/ATP IL-1B secretion, AlphaLISA, 16 h; hits give low values; in the data active means activity change below about -50%; inconclusive means mostly about -30% to -49%
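THP-1 cells pretreated 1 hr with compounds (up to 57.5 uM final), then stimulated with LPS (250 ng/mL final) plus ATP (1.25 mM final); secreted IL-1B measured by AlphaLISA after 16 hr, decreased signal indicating inhibition.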
Each line names hits and unclear results; the compound was inactive in the other large screens; ! = not confirmed by another sample. The list is not random: actives were taken first. Their share in the collection is about 19%. Unless noted, the call rests on the fitted dose curve; in most records, active means well fitted curve in the direction sought with a large enough effect; inconclusive means small, poorly fitted or top-dose-only effect, or another doubt; inactive means no such curve, though single readings can be large; an effect the other way counts as inactive or inconclusive.

CN1CCN(S(=O)(=O)c2ccc(NS(=O)(=O)c3ccccc3)cc2)CC1	ELG1 repair inh inconclusive
Cc1ccc(S(=O)(=O)NCCc2nnc3ccc(SCc4ccccc4C)nn23)cc1	TDP1 cell CPT 16.4µM, TDP1 cell noCPT 16.4µM (no result: HT1080 IDH1KD tx, ELG1 repair inh, HT1080NT lethal, IL1B secr inh)
O=C(NCc1ccccc1)c1ccc2c(c1)nc1n2CCOC1	none (no result: HT1080 IDH1KD tx, ELG1 repair inh, HT1080NT lethal, IL1B secr inh)
COc1ccc(C(CC(=O)c2ccc(C)cc2)Sc2ccccc2N)cc1 (configuration not stated)	TDP1 cell CPT 23µM, TDP1 cell noCPT inconclusive (no result: ELG1 repair inh)
COc1ccccc1Nc1nc(-c2sc(NC(=O)c3cccc(Cl)c3)nc2C)cs1	none (no result: TDP1 cell CPT, HT1080 IDH1KD tx, TDP1 cell noCPT, HT1080NT lethal, IL1B secr inh)
CCOC(=O)N1CCc2c(sc(NCc3ccc(OC)c(OC)c3OC)c2C(=O)Nc2ccc(OC)cc2OC)C1	TDP1 cell CPT inconclusive, TDP1 cell noCPT 16µM (no result: HT1080 IDH1KD tx, ELG1 repair inh, HT1080NT lethal, IL1B secr inh)
CCCCN(C(=O)C1CCN(C(=O)c2ccccc2C)CC1)c1c(N)n(CC(C)C)c(=O)[nH]c1=O	none (no result: ELG1 repair inh)
COc1ccc(C(=O)N2CCN(c3ncccn3)CC2)cc1	none
O=C(Nc1cccc(Oc2ccccc2)c1)C1Cc2c(-c3ccccc3)ccnc2O1 (configuration not stated)	TDP1 cell CPT 23µM, TDP1 cell noCPT inconclusive, IL1B secr inh inconclusive (no result: ELG1 repair inh)
CCC(=O)N1CCN(c2ccc(NC(=O)COc3ccccc3Cl)cc2)CC1	TDP1 cell CPT 16µM, ELG1 repair inh 18µM, TDP1 cell noCPT 26µM, HT1080NT lethal inconclusive, IL1B secr inh -55
CCOc1cc(OCC)cc(C(=O)N2CCC[C@@H]2C(=O)N2CCC[C@H]2C(=O)NCc2ccncc2)c1	none (no result: ELG1 repair inh)
O=C(N/N=C/c1ccc(N2CCOCC2)cc1)c1ccccc1OCCOc1ccccc1	TDP1 cell CPT 16.4µM, HT1080 IDH1KD tx inconclusive, ELG1 repair inh 16.4µM, TDP1 cell noCPT inconclusive, IL1B secr inh -64.6
CCN(CC)c1ccc(/C=N/n2nnnc2N)c(O)c1	TDP1 cell CPT 15µM, TDP1 cell noCPT 16µM
Cc1cc(NC(=O)c2ccc(Br)o2)ccc1NC(=O)c1ccco1	TDP1 cell CPT 15µM, HT1080 IDH1KD tx inconclusive, ELG1 repair inh inconclusive, TDP1 cell noCPT 16µM, HT1080NT lethal inconclusive (no result: IL1B secr inh)
COc1cccc(O)c1CN1CCCC(C(=O)c2cccc(C(F)(F)F)c2)C1 (configuration not stated)	TDP1 cell CPT 16µM, HT1080 IDH1KD tx inconclusive, TDP1 cell noCPT 23µM
CCCS(=O)(=O)c1nc(S(=O)(=O)c2ccc(C)cc2)c(N2CCCCC2)s1	TDP1 cell CPT inconclusive, TDP1 cell noCPT inconclusive (no result: ELG1 repair inh)
O=C(NCc1ccc(F)cc1)c1cc(-c2ccc(Cl)cc2)n[nH]1	TDP1 cell CPT 7.3µM, TDP1 cell noCPT 8.2µM (no result: HT1080 IDH1KD tx, ELG1 repair inh, HT1080NT lethal, IL1B secr inh)
Cc1ccc(C)c(N2CCN(C(=O)c3cc4ccccn4n3)CC2)c1	TDP1 cell CPT inconclusive, TDP1 cell noCPT 23.1µM
O=C(O)CCn1nnc2ccccc21	none
C=CCn1c(SCC(N)=O)nnc1-c1cccc(Br)c1	none
O=C(Cc1csc(Nc2nc(=S)[nH]c3ccccc23)n1)N1CCN(c2cccc(Cl)c2)CC1	TDP1 cell CPT 15µM, ELG1 repair inh inconclusive, TDP1 cell noCPT 15µM, HT1080NT lethal inconclusive
Cc1cc(C)c2nc(N(CCCN(C)C)C(=O)c3ccc(S(=O)(=O)N4CC(C)OC(C)C4)cc3)sc2c1 (configuration not stated)	TDP1 cell CPT 16µM, TDP1 cell noCPT 21µM, IL1B secr inh -96
O=C(NN=Cc1ccccc1O)C(O)(c1ccccc1)c1ccccc1	TDP1 cell CPT 23µM, HT1080 IDH1KD tx inconclusive, TDP1 cell noCPT 8.2µM (no result: ELG1 repair inh)
CC(=O)Nc1ccc2c(c1)-c1ccc(F)cc1C2	TDP1 cell CPT inconclusive, TDP1 cell noCPT inconclusive (no result: ELG1 repair inh)
O=C1NC(=O)C(Cc2ccccc2)(C2CCN(Cc3cccn3-c3cccnc3)CC2)N1 (configuration not stated)	none (no result: HT1080 IDH1KD tx, ELG1 repair inh, HT1080NT lethal, IL1B secr inh)
Nc1c(C(=O)Nc2ccccc2Cl)nnn1Cc1cccc(Cl)c1	none (no result: HT1080 IDH1KD tx, ELG1 repair inh, HT1080NT lethal, IL1B secr inh)
COC(=O)C1=C(c2ccccc2)c2ccccc2S(=O)(=O)N1CC(=O)Nc1cccc(C(C)=O)c1	TDP1 cell noCPT inconclusive (no result: HT1080 IDH1KD tx, ELG1 repair inh, HT1080NT lethal, IL1B secr inh)
CC[n+]1c(/C=C(/C)SC)sc2ccccc21	TDP1 cell CPT 4.61µM, TDP1 cell noCPT 5.17µM
C/C(=N\NC(=S)Nc1cccc(C)c1)c1ccco1	TDP1 cell CPT inconclusive, ELG1 repair inh inconclusive, TDP1 cell noCPT inconclusive
COc1ccc(OCCN2CCC(C(=O)NC(C)c3cccc4ccccc34)CC2)cc1 (configuration not stated)	TDP1 cell CPT inconclusive, TDP1 cell noCPT inconclusive (no result: ELG1 repair inh)
C=CCn1c(SCC(C)=O)nnc1-c1cc(-c2ccccc2)sc1N	TDP1 cell CPT inconclusive, ELG1 repair inh 26µM, TDP1 cell noCPT inconclusive
CCS(=O)(=O)N1Cc2ccccc2CC1C(=O)Nc1nc2c(C)cccc2s1 (configuration not stated)	ELG1 repair inh inconclusive, TDP1 cell noCPT 25.9µM
